SMILES strings stand for the structures. About 83,000 compounds went through this panel and 20% of them were active in at least one assay; those are over-represented in the sample as a whole.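 Percent growth is the endpoint: 0 to 100 indicates growth inhibition (40 means 60% inhibition), 0 means no net growth, and negative values indicate cell death.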 Unmarked numbers belong to inactive results. Activity calls are given as the source filed them.

The assay deals with MCF7 breast. Kind of assay: NCI-60 one-dose screen, 48 h (100 = growth as untreated, 0 = no growth, -100 = all killed). The conditions noted are these: 10 µM unless noted. On the procedure:
Growth inhibition of the MCF7 human tumor cell line is measured as a screen for anti-cancer activity. Cells are grown in 96 well plates and exposed to the test compound for 48 hours. Compounds are tested at a single concentration, which is 10^-5 M for most compounds. The reported endpoint is percent growth (GI% or GIPRCNT), where numbers from 0 - 100% represent growth inhibition, and numbers from -100% - 0 represent cell death. For example, a value of 40 represents 60% growth inhibition. A value of 0 means no net growth occurred over the course of the experiment. A value of -40 indicates 40% of cells at the beginning of the experiment died by the end of the experiment. A value of -100 means all cells are dead at the end of the experiment.
NCI-60 Human Tumor Cell Lines Screen was performed using the standard one-dose NCI protocol, which is described in more detail at https://dtp.cancer.gov/discovery_development/nci-60/default.htm.
Compounds with GIPRCNT values below 10 were considered active. Activity score was based on GIPRCNT using the following formula: […]
Score is 0 for GIPRCNT values of 100 or above, 50 for GIPRCNT values of 0, and 100 for GIPRCNT values of -100.
Consider `C#Cc1nc(C(=O)NCCC(=O)Nc2ccc(NC(=O)c3ccc(/C=C/C(=O)c4nccn4C)cc3)cc2)cs1`, for which the growth was 8.54% (active). For `O=S(=O)(Nc1cccc2ccccc12)c1ccc(-c2cnc(C3CC3)o2)cc1`, the growth is 22%. Regarding `C=CCn1c(-c2nc3ccc(C(=C(C#N)C#N)c4ccccc4)cc3[nH]2)cc2cc(Br)ccc21`, the growth was 0.939% (active). As for `Cc1ccc(NC(=O)N[C@@H](Cc2cc(F)cc(F)c2)C(=O)NC2C(=O)N3C[C@H](O)C[C@H]3C(=O)N3CCCC[C@H]3C(=O)N[C@@H](CO)C(=O)N3C[C@H](C)C[C@H]3C(=O)O[C@H]2C)c(F)c1` (stereo not given in full), the figure is 18.1%; as for `COc1cc2nc(Cl)nc(Nc3cccc(C4=Nc5c(N)nc(N)nc5NC(c5ccc(Br)cc5)C4)c3)c2cc1OC` (stereo not given), 39.3%.

As for `COc1c(N2CC3CCCNC3C2)c(F)cc2c(=O)c(C(=O)N/N=C/c3ccc(N(C)C)cc3)cn(C3CC3)c12` (stereo not given), the growth is 44.1%. As for `COc1cc2oc(-c3cccc(NC(=O)c4cc(N)ccc4Cl)c3)cc(=O)c2c(OC)c1OC`, the figure is 96.1%; as for `CCOc1ccc(NC2=C(Cl)C(=O)c3nc(C)ccc3C2=O)cc1`, -67% (active). For the molecule `CCOP(=O)(OCC)OC[C@]12CCC(C)(C)C=C1[C@H]1CC[C@@H]3[C@@]4(C)CC[C@H](OP(=O)(OCC)OCC)C(C)(C)[C@@H]4CC[C@@]3(C)[C@]1(C)CC2`, the growth was -47.5% (active). Next, `C=CC(=O)N1CCC=C(c2cc3c(N[C@H](C)c4ccccc4)ncnc3[nH]2)C1`: 49.5%; `O=[N+]([O-])c1cc(/C=N/Nc2nc(N/N=C/c3ccc(Cl)c([N+](=O)[O-])c3)nc(N3CCCCC3)n2)ccc1Cl`: 0.909% (active); `COc1ccc([C@H]2c3[nH]c4ccccc4c3C[C@H]3C(=O)N(C4CCN(Cc5c(Cl)cccc5Cl)CC4)CC(=O)N23)c(OC)c1`: 84.3%. As for `Nc1nc(N)c2c(n1)NC(c1ccc(Cl)cc1)CC(c1ccc(Nc3nc(NCCO)nc(N4CCOCC4)n3)cc1)=N2` (stereo not given), the figure is 41.9%. For the molecule `c1ccc(C(c2nc3ncncc3[nH]2)N2CSc3nc4ccccc4n3C2)cc1` (stereo not given), the growth is 94.9%. As for `O=C(Nc1cccc(C(F)(F)F)c1)c1cc(-c2ccc(F)cc2F)ccc1O`, the figure is 2.4% (active). As for `Nc1nc(N)c2c(n1)NC(c1ccc(C(F)(F)F)cc1)CC(c1ccc(Nc3nc(NCCO)nc(N4CCOCC4)n3)cc1)=N2` (stereo not given), the figure is 33.7%; as for `O=C(Nc1ccc2c(ccn2Cc2ccccn2)c1)c1cnccn1`, 98.1%; as for `COc1c(N2CC3CCCNC3C2)c(F)cc2c(=O)c(C(=O)N/N=C/c3ccc4c(c3)OCO4)cn(C3CC3)c12` (stereo not given), 14.6%. Consider `COc1ccc2[nH]cc(-c3csc4nc(-c5ccccc5)cn34)c2c1`, for which the growth was 11.5%. As for `O=S(=O)(NCCCNc1nccc(-n2cnc3ccccc32)n1)c1ccc(C(F)(F)F)cc1`, the figure is 83.4%; as for `Cn1ccnc1C(=O)/C=C/c1ccc(CNC(=O)c2ccc(Cl)cc2)cc1`, 10.5%; as for `COc1cc2oc(-c3cccc(C(=O)N[C@@H](CC(C)C)C(=O)OC(C)(C)C)c3)cc(=O)c2c(OC)c1OC`, 69.9%.

For `Nn1c(N/N=C/c2nc3ccccc3s2)n[nH]c1=S`, the growth was 93.7%. Next, `C=CC(=O)N1CC=C(c2cc3c(N[C@H](C)c4ccccc4)ncnc3[nH]2)CC1`: 75.5%; `Cc1ccc(-n2cc(/C=C/C(=O)c3ccc(O)cc3)c(-c3ccc(S(C)(=O)=O)cc3)n2)cc1`: 24.8%; `Clc1nc2ccccc2nc1-c1nnc(C2CCCCC2)o1`: 37.4%.

For the molecule `Cc1ccc(S(=O)(=O)N(CC[C@@H]2C[C@H]2c2cc3ccccc3o2)S(=O)(=O)c2ccc(C)cc2)cc1`, the growth was 79.6%. As for `Cn1cc(-c2nnc(N)nc2-c2c[nH]c3ccc(F)cc23)c2cc(F)ccc21`, the figure is 30.4%. Consider `NC(=O)c1c(NC(=O)c2ccc(F)cc2F)sc2c1CCC(=O)C2`, for which the growth is 51.8%.

As to `Cc1c(Cl)cccc1S(=O)(=O)Nc1ccc2c(c1)C(=O)N(C1CCC(=O)NC1=O)C2=O` (stereo not given), the growth was 88.2%. For `COc1ccc(Cn2cc3c(c2-c2cc(OC)c(OC)c(OC)c2)CCc2c(CN4CCCC4)noc2-3)cc1`, the growth is 15.5%. With `COc1cc(-c2nc(-c3ccccc3)[nH]c2-c2ccnc(NCCCNS(=O)(=O)c3cccc(F)c3)n2)ccc1Cl`, the growth is 35.3%. As for `O=C(c1ccc(Cl)cc1)C1[C@H](c2ccc(Cl)cc2)[C@@H](c2ccccc2)NC12C(=O)Nc1ccccc12` (stereo not given in full), the figure is 13.2%; as for `NC(N)=Nc1ccc(Oc2cccc(Nc3ccc(Br)c(C(F)(F)F)c3)c2)cc1`, -1.08% (active); as for `O=S(=O)(NCCNc1nccc(-n2cnc3ccccc32)n1)c1ccc(C(F)(F)F)cc1`, 34.9%. Next, `CC1(C)[C@@H](O)CC[C@]2(C)[C@H]3CC[C@@H]4[C@H]5[C@H](C(=O)/C=C\c6ccncc6)CC[C@]5(O)CC[C@@]4(C)[C@]3(C)CC[C@@H]12`: 24.6%; `NS(=O)(=O)c1ccc(-n2cc(CN3CCCCC3)nn2)cc1`: 96.9%. As for `C=C(C)[C@@H]1CC[C@]2(COP(=O)(OCC)OCC)CC[C@]3(C)[C@H](CC[C@@H]4[C@@]5(C)CCCNC(C)(C)[C@@H]5CC[C@]43C)[C@@H]12`, the growth is 13.8%. As for `CCn1c(SCC(=O)Nc2cccc(C(=O)/C=C/c3ccc(C)cc3)c2)nc2ccccc2c1=O`, the figure is 19.7%; as for `O=C(CSc1nnc(-c2ccc(Cl)cc2)n1-c1ccccc1)Nc1cccc(Cl)c1`, 65.1%.

The values are drawn from PubChem BioAssay (NCI).
